Among the data in PubChem BioAssay (NCATS) are outcome values, retold here.

Inconclusive results are not listed. Active and inactive are the calls of the source. The call rests on the fitted dose curve; in most records, active means well fitted curve in the direction sought with a large enough effect; inconclusive means small, poorly fitted or top-dose-only effect, or another doubt; inactive means no such curve, though single readings can be large or run the other way.

The nature of this experiment: qHTS for Inhibitors of Ubiquitin-specific Protease USP2a Using CHOP2 as the Reporter: K633 Counterscreen (AID 652168). To be noted: No-enzyme DiUb K48 IQF substrate fluorescence interference, kinetic; series mostly up to 57.5 µM. An excerpt:
Homeostasis of cellular proteins is maintained through a combination of synthesis and degradation. The pathway that accounts for the majority of protein degradation is the ubiquitin-proteasomal pathway. Ubiquitin (Ub) is highly conserved in all cells and the generation of a multi-Ub chain typically targets proteins for degradation by the proteasome. However, ubiquitination is highly reversible and dynamic. Deubiquitination, the reverse process, is catalyzed through the action of enzymes referred to as isopeptidases or deubiquitinating enzymes (DUBs). This group of enzymes is collectively responsible for maintaining adequate pools of free ubiquitin and regulating the ubiquitination status of cellular proteins. The class of DUBs referred to as the ubiquitin-specific proteases (USP) family functions endoproteolytically to cleave Ub chains from a wide range of protein substrates. USP2a deubiquitinates fatty acid synthase (FASN) which has recently been identified as an emerging oncology target. To identify inhibitors of USP2a a cell-free qHTS assay was employed. To determine whether the compounds interacted with the detection system alone, the effect of compounds on the substrate of assay 2.1.3 over time was determined in a 1536-well assay. A compound that modulates the fluorescence over time would be indicative of interference with the detection system. The buffer consisted of 20 mM Tris pH 8, 2 mM beta-mercaptoethanol and 0.05% Chaps, and the assay was run in black solid-bottom Greiner plates. NIH Molecular Libraries Probe Centers Network [MLPCN] NIH Chemical Genomics Center [NCGC] MLSCN Grant: MH079852 PI Name: Benjamin Nicholson, Progenra Inc, Malvern, PA
3 uL of no enzyme in assay buffer was dispensed into a 1536-well plate and then compounds were added through pinning. 1 uL of 100 nM DiUb K48-4IQF subtsrate was added before fluoresence on the ViewLux in kinetic moder (Ex 525/Em 598).
Regarding `N#Cc1cnc(NS(=O)(=O)c2ccc(NC(=O)Cc3ccc(Cl)c(Cl)c3)cc2)s1`, the outcome was inactive.
To `N#Cc1cnc(NS(=O)(=O)c2ccc(NC(=O)Cc3ccc(F)c(Cl)c3)cc2)s1` belongs “inactive”; to `CC(=O)Nc1ccc(NC(=O)c2cc(-c3ccc(C)c(C)c3)nc3ccccc23)cc1`, “inactive”; to `Cc1ccc(-c2csc(Nc3ccc(S(=O)(=O)Nc4nccs4)cc3)n2)cc1C`, “inactive”.
Turning to `Cc1ccc(-c2cc(C(=O)Nc3ccc(S(N)(=O)=O)cc3)c3cccc(C)c3n2)cc1C`, the compound was classed as inactive.
In the case of `Cc1ccc(-c2cc(C(=O)NC3CCCCC3)c3ccccc3n2)cc1C`, the compound was called inactive.
Regarding `Cc1ccc(S(=O)(=O)Nc2cnccc2C(=O)Nc2nc(-c3ccco3)cs2)cc1`, the compound was classed as inactive.
For `Cc1ccc(S(=O)(=O)Nc2cc(Cl)c(Cl)cc2C(=O)Nc2nc(-c3ccccc3)cs2)cc1`, the compound was called inactive.
The entry for `COc1ccccc1S(=O)(=O)Nc1cnccc1C(=O)Nc1nc(-c2ccccc2)cs1` is “inactive”.
The entry for `O=C(Nc1nc(-c2ccccc2)cs1)c1ccncc1NS(=O)(=O)c1ccc(F)cc1Cl` is “inactive”; for `O=C(Nc1nc(-c2ccccc2)cs1)c1ccncc1NS(=O)(=O)c1ccc(F)cc1F` it is “inactive”.
Consider `O=C(Nc1nc(-c2ccccc2)cs1)c1ccncc1NS(=O)(=O)c1ccc(Cl)cc1`, for which the call was inactive.
The entry for `Cc1cccc(S(=O)(=O)Nc2cnccc2C(=O)Nc2nc(-c3ccccc3)cs2)c1` is “inactive”.
Consider `Cc1ccc(S(=O)(=O)Nc2cnccc2C(=O)Nc2nc(-c3cc4ccccc4o3)cs2)cc1`, for which the call was inactive.
To `Cc1ccc(S(=O)(=O)Nc2cnccc2C(=O)Nc2nc(-c3nc4ccccc4s3)cs2)cc1` belongs “inactive”; to `O=C(Nc1nc(-c2ccccc2)cs1)c1ccncc1NS(=O)(=O)c1ccc2c(c1)CCC2`, “inactive”.
To `O=C(Nc1nc(-c2ccccc2)cs1)c1ccncc1NS(=O)(=O)c1ccccc1F` belongs “inactive”; to `Cc1ccc(S(=O)(=O)Nc2cnccc2C(=O)Nc2ccc(C#N)cc2)cc1`, “inactive”; to `O=C(Nc1nc(-c2ccccc2)cs1)c1ccncc1NS(=O)(=O)c1ccc(F)c(F)c1`, “inactive”.
The entry for `O=C(Nc1nc(-c2ccccc2)cs1)c1ccncc1NS(=O)(=O)c1ccc(F)cc1` is “inactive”; for `O=C(Nc1nc(-c2ccccc2)cs1)c1ccncc1NS(=O)(=O)c1cccs1` it is “inactive”; for `CC(C)Cc1ccc(-c2csc(Nc3ccc(S(=O)(=O)Nc4nccs4)cc3)n2)cc1` it is “inactive”.
Consider `COc1cccc(-c2csc(NC(=O)c3ccncc3NS(=O)(=O)c3ccc(C)cc3)n2)c1`, for which the outcome was inactive.
To `O=C(O)C1CCC(C(=O)Nc2ccc([S+](=O)([O-])Nc3nccs3)cc2)CC1` (stereo not given) belongs “inactive”; to `Cc1ccc(S(=O)(=O)Nc2cnccc2C(=O)Nc2nc(-c3ccc(Cl)cc3)cs2)cc1`, “inactive”; to `CCCc1ccc(C(=O)Nc2ccc(S(=O)(=O)Nc3nccs3)cc2)cc1`, “inactive”.
To `Cc1ccc(-c2cc(C(=O)Nc3ccc(C(N)=O)cc3)c3ccccc3n2)cc1C` belongs “inactive”; to `Cc1ccc(S(=O)(=O)Nc2cnccc2C(=O)Nc2nc(-c3cccc(Cl)c3)cs2)cc1`, “inactive”; to `Cc1ccc(S(=O)(=O)Nc2cnccc2C(=O)Nc2nc(-c3ccc(C)c(C)c3)cs2)cc1`, “inactive”.
On to `O=C(Nc1nc(-c2ccccc2)cs1)c1ccncc1NS(=O)(=O)c1ccc2ccccc2c1`, for which the outcome was inactive.
On to `Cc1ccc(S(=O)(=O)Nc2cnccc2C(=O)Nc2nc(-c3ccccc3)cs2)cc1`, for which the call was inactive.
Take `COCOC1CCC(C(=O)Nc2ccc([S+](=O)([O-])Nc3nccs3)cc2)CC1` (stereo not given): the call was inactive.
To `Cc1ccc(S(=O)(=O)Nc2cnccc2C(=O)Nc2ccc(-c3nn[nH]n3)cc2)cc1` belongs “inactive”; to `CC(=O)Nc1ncc(S(=O)(=O)Nc2cnccc2C(=O)Nc2nc(-c3ccccc3)cs2)s1`, “inactive”.
The entry for `COc1ccc(-c2csc(NC(=O)c3ccncc3NS(=O)(=O)c3ccc(C)cc3)n2)cc1` is “inactive”.
The entry for `Cc1ccc(C(=O)Nc2ccc(S(=O)(=O)Nc3nccs3)cc2)cc1C` is “inactive”; for `Cc1ccc(S(=O)(=O)Nc2cnccc2C(=O)Nc2nc(-c3cccc(F)c3)cs2)cc1` it is “inactive”; for `O=C(Nc1ccc(S(=O)(=O)Nc2nccs2)cc1)c1ccnc2ccccc12` it is “inactive”.
Take `N#Cc1ccc(S(=O)(=O)Nc2cnccc2C(=O)Nc2nc(-c3ccccc3)cs2)cc1`: the compound was classed as inactive.
In the case of `Cc1ccc(S(=O)(=O)Nc2cnccc2C(=O)Nc2nc(-c3ccccc3F)cs2)cc1`, the compound was classed as inactive.
